# PubChem BioAssay AID371 (SRMLSC, 2006)
# In all, about 3,300 compounds went through this assay and about 280 (8.5%) were called active.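 How the source made its calls: active means mean growth inhibition over the two runs of 50% or more; inactive means mean growth inhibition under 50%.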 The full list was thinned out, with actives kept by preference.
# Experiment: A549 NSCLC cell proliferation inhibitors – ATP luminescence, human non-small cell lung line, primary screen (AID 371);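 further: compound exposure lasted 72 h before the ATP read; 0% = untreated cell signal and 100% = no luminescence left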
# Conditions: at 10 µM, stronger effect = higher value
row,Structure (SMILES),growth inhibition
1,CCOc1ccc(NC(=O)c2nn(C)cc2Br)cc1,20.1% (inactive)
2,CCOC(=O)N1CCC(=C2c3ccc(Cl)cc3CCc3cccnc32)CC1,65.8% (active)
3,N#C/C(=C\c1ccc(O)c(O)c1)C(=O)NCCCc1ccccc1,64.3% (active)
4,Nc1nnc(Cc2ccc(Cl)c(Cl)c2)s1,18.2% (inactive)
5,CCOc1cccc(-c2nnc3sc(-c4ccc(C)cc4)nn23)c1,48.3% (inactive)
6,CCn1cc(/C=N/O)c(C)n1,-8.38% (inactive)
7,c1ccc(-c2nc(NCC3CCCO3)c3ccccc3n2)nc1 (stereo unspecified),60.2% (active)
8,C=CCNc1nc(NCc2ccccc2)c(C#N)c2c1CN(C)CC2,70.9% (active)
9,CN(C)CCCN1c2ccccc2Sc2ccc(Cl)cc21,92.2% (active)
10,O=C(Nc1ccc(Cl)cn1)C1CCCN1S(=O)(=O)c1ccccc1 (stereo unspecified),-16.6% (inactive)
11,CC12CCC(=O)N1c1c(sc3nc(N4CCOCC4)c4c(c13)CCCC4)C(=O)N2 (stereo unspecified),4.33% (inactive)
12,O=C1C2ON(c3ccccc3)C(c3cccnc3)C2C(=O)N1c1ccccc1 (stereo unspecified),-1.13% (inactive)
13,Cc1cc(=O)oc2c(CN3CCC(C)CC3)c(O)c(Cl)cc12,-0.87% (inactive)
14,N#Cc1c(N)n(CCOC(=O)c2cccc(Br)c2)c2nc3ccccc3nc12,3.2% (inactive)
15,CCN(CC)C(=O)c1ccc(O)c(OC)c1,-6.2% (inactive)
16,Cc1ccc(C2CC(c3cccs3)n3nc(N)nc3N2)cc1 (stereo unspecified),17.9% (inactive)
17,CCCCSc1nnc2n(CCc3ccccc3)c(=O)c3c4c(sc3n12)COC(C)(C)C4,13.8% (inactive)
18,C=CCOC(=O)C1=C(C)NC(SCC(=O)N(CC)CC)=C(C#N)C1c1ccccc1 (stereo unspecified),51.2% (active)
19,COc1ccccc1-n1c(=O)c2c3c(sc2n2c(SC)nnc12)CCC3,6.85% (inactive)
20,C=CCN(C(=O)CCC(=O)O)C1CC(=O)N(c2ccc(OCCC)cc2)C1=O (stereo unspecified),34.7% (inactive)
21,C=CCn1c(SCC#N)nc2c(c1=O)C(C)(C)Cc1ccccc1-2,28.8% (inactive)

row,Structure (SMILES),growth inhibition
1,CC1C[C@@]2(NC(=O)NC2=O)C(C)CN1C (stereo partly specified),2.94% (inactive)
2,CCCc1cc(-n2ccnc2C)n2c(nc3ccccc32)c1C#N,-0.15% (inactive)
3,COC(=O)c1cc2c(=O)n3cccc(C)c3nc2n(Cc2cccnc2)c1=N,2.48% (inactive)
4,COc1ccc(/C(O)=C2/C(=O)C(=O)N(CCN3CCOCC3)C2c2ccccn2)cc1OC (stereo unspecified),0.85% (inactive)
5,COc1cccc(-c2nc(N3CCCCC3)c3ccccc3n2)c1O,49.3% (inactive)
6,Fc1cnc(N2CCOCC2)nc1NCc1ccccc1,-1.26% (inactive)
7,c1ccc(-c2nnc3sc(Cc4cccs4)nn23)cc1,21.9% (inactive)
8,COCCCn1c2nc3ccccc3nc2c2c(=O)n(CC3CCCO3)cnc21 (stereo unspecified),3.37% (inactive)
9,CN1C(=O)c2c(sc3c2CCCC3)NC1c1ccccc1O (stereo unspecified),27.8% (inactive)
10,CCC(=O)Oc1oc(-c2ccccc2)nc1C=Nc1ccccc1OC,48.5% (inactive)
11,COCCOC(=O)C1=C(C)NC(C)=C(C(=O)OC(C)C)C1c1cccc([N+](=O)[O-])c1 (stereo unspecified),34.4% (inactive)
12,COc1ccc(C2=Nn3c(nnc3-c3ccccc3)SC2)cc1OC,8.86% (inactive)
13,N#CCSc1nc2c(c(=O)n1Cc1ccco1)C1(CCCC1)Cc1ccccc1-2,30.2% (inactive)
14,COc1cccc(N2CCN(C(=O)c3ccc(=O)oc3)CC2C)c1 (stereo unspecified),-1.33% (inactive)
15,Cc1c(CCC#N)c(N2CCCCC2)n2c(nc3ccccc32)c1C#N,4.5% (inactive)
16,O=S(=O)(c1ccccc1)N1CCC(N2CCCCCC2)CC1,11.3% (inactive)
17,Cc1ccc(N2C(=O)C3ON(c4ccccc4)C(c4ccncc4)C3C2=O)cc1 (stereo unspecified),7.22% (inactive)
18,COc1ccc(-c2ncncc2-c2csc(C)n2)c(O)c1,3.39% (inactive)
19,O=C(O)C1[C@H]2C(=O)N(Cc3cccs3)C[C@]23C=C[C@H]1O3 (stereo partly specified),4.5% (inactive)
20,CCCCCCc1cc2cc(-c3nnc(-c4ccccc4O)o3)c(=O)oc2cc1O,95% (active)
21,CC(C)(C)NCC(=O)c1c[nH]c2ccccc12,-2.93% (inactive)

row,Structure (SMILES),growth inhibition
1,N#Cc1nc(COc2ccc(Cl)cc2)oc1N1CCN(Cc2ccccc2)CC1,21.8% (inactive)
2,Cc1cc(=O)n2[nH]cnc2n1,4.42% (inactive)
3,FC(F)(F)c1cccc(-n2cccc2/C=N/n2cnnc2)c1,9.69% (inactive)
4,CN1CCN(C2=Nc3ccccc3Oc3ccc(Cl)cc32)CC1,18.5% (inactive)
5,COCCOC(=O)c1c(C)oc2ccc(OC(=O)COc3c(F)c(F)c(F)c(F)c3F)cc12,5.03% (inactive)
6,CCC(C)n1ncn(-c2ccc(N3CCN(c4ccc(OCC5COC(Cn6cncn6)(c6ccc(Cl)cc6Cl)O5)cc4)CC3)cc2)c1=O (stereo unspecified),50.3% (active)
7,CCCC(=O)Nn1cnc2c(c1=O)C1(CCCC1)Cc1ccccc1-2,5.85% (inactive)
8,CC(=Nc1cccc(O)c1)c1sc2ccccc2c1O,71.6% (active)
9,O=c1c2sc3nc(N4CCOCC4)c4c(c3c2ncn1Cc1ccco1)CCCC4,22.7% (inactive)
10,Cc1nnc(SCC(=O)N2CCOCC2)c2ccccc12,-4.15% (inactive)
11,CCN1CCc2c(C#N)c(N3CCCCC3)nc(N3CCOCC3)c2C1,4.36% (inactive)
12,[N-]=[N+]=CC(=O)c1ccnc(C(=O)C=[N+]=[N-])c1,23.6% (inactive)
13,COc1cccc(OCCN2CCN(c3ncnc4c3cnn4-c3ccccc3)CC2)c1,46.7% (inactive)
14,COC(=O)c1ccc(=O)n(Cc2ccc3c(c2)OCO3)c1,8.75% (inactive)
15,CC(C)C1Cc2c(sc3c2c(=O)n(Cc2ccccc2)c2nncn32)CO1 (stereo unspecified),25.2% (inactive)
16,OCCNc1ncnc2c1c(-c1ccccc1)c(-c1ccccc1)n2Cc1ccco1,53.2% (active)
17,CCOC(=O)C(OC(=O)c1sc(=S)n(C)c1C)C(C)=O (stereo unspecified),-4.85% (inactive)
18,COc1ccc(CCn2c(=N)c(C(=O)NCc3ccco3)cc3c(=O)n4ccccc4nc32)cc1,61.2% (active)
19,Cn1c(Cn2cnc(Cl)c2Cl)nc2ccccc21,-4.26% (inactive)
